Among all 310,000 compounds or so, about 14,000 (4.5%) showed an effect of 50% or more. Effects have a minus sign here. The sample as a whole holds a higher share of strong results than the screen did.
molecular target: human ether-à-go-go-related gene (hERG) potassium channel (human, UniProt Q12809); assay: primary screen, population patch clamp on CHO cells stably expressing hERG; higher = less effect of the substance
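Further: peak tail current of the secondary pulse compared with the same well before compound.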

Chain of human ether-à-go-go-related gene (hERG) potassium channel (Q12809 whole entry, looked up): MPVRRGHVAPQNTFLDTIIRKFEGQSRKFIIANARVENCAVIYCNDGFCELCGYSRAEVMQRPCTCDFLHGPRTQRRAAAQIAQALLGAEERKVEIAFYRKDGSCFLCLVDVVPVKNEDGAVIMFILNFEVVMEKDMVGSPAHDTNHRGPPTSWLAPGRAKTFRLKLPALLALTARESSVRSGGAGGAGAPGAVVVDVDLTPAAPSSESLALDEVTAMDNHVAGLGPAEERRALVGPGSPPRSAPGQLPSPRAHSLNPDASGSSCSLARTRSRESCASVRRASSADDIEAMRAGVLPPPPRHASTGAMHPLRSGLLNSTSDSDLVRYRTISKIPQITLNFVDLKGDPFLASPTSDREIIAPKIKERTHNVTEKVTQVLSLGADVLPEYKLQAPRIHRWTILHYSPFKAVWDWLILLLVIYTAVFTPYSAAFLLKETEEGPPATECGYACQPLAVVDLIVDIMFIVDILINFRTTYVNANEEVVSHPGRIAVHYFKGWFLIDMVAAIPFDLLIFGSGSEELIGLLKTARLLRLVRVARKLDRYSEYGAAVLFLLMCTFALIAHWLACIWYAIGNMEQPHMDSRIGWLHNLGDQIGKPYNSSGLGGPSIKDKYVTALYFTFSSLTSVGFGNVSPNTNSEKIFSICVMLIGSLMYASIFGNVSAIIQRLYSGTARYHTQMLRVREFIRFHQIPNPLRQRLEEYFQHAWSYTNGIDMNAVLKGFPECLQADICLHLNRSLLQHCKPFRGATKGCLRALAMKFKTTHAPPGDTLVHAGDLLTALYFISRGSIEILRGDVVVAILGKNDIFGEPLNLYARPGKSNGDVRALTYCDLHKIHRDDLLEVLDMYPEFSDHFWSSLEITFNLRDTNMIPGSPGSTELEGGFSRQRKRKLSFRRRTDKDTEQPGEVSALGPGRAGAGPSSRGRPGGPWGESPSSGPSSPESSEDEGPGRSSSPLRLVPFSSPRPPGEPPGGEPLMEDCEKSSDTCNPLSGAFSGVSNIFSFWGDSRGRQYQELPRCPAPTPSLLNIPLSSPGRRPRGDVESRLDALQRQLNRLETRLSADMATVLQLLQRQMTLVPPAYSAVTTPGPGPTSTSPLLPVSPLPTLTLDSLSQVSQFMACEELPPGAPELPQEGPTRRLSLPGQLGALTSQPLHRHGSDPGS

SMILES | hERG current change (%, negative = inhibition) at 10uM [%]
CC(NC(=O)/C=C/c1ccco1)c1nc2ccccc2n1Cc1cccc(Cl)c1 (stereo not shown) | -67.2
COc1ccccc1C(=O)NC(CCSC)C(=O)N1CCC(Cc2ccccc2)CC1 (stereo not shown) | -23.1
Cn1c(CC(=O)NNC(=O)c2ccc(F)cc2F)nc2ccccc21 | -7.56
Cl.N=c1n(Cc2ccc(Cl)cc2)c2ccccc2n1CC(O)c1ccco1 (stereo not shown) | -64.1
O=C(NNC1=NS(=O)(=O)c2ccccc21)c1cccc([N+](=O)[O-])c1 | 15
CC[N+](C)(CC)CCCCOc1ccc2c(c1)C(=O)c1cc(OCCCC[N+](C)(CC)CC)ccc1-2.[I-] | 12.9
CCOC(=O)N1CCN(CC(O)COc2c(OC)cccc2OC)CC1.Cl (stereo not shown) | 2.85
COCCn1c(-c2ccco2)csc1=Nc1cccnc1.Cl | -3.9
CC(=O)c1ccc(OCC(O)CN2CCN(Cc3ccc4c(c3)OCO4)CC2)cc1 (stereo not shown) | -34.8
Cc1cc(NC(=O)c2sc(Nc3ccc(F)cc3)nc2N)no1 | 20
Nc1nonc1-n1nncc1-c1ccccc1 | 1.98
CC(/C=N/NC(=O)Cc1cccn1C)=C\c1ccco1 | -13.1
Cc1cccc(N2CCN(C(=O)c3ccc(CS(=O)Cc4cccc(Cl)c4)o3)CC2)c1C (stereo not shown) | -13.5
COc1ccc(CNc2ncc(-c3ccccc3)n2C)cc1 | -32.6
Cc1cc(C)cc(-n2c(SC(C)C(=O)NCc3ccc4c(c3)OCO4)nc3ccccc3c2=O)c1 (stereo not shown) | 11.3
COc1ccc2[nH]c(C)c(CCNCc3cccnc3)c2c1.O=C(O)C(=O)O | -3.77
O=C(CSc1nc2c(sc3ccccc32)c(=O)n1CCO)NCC1CCCO1 (stereo not shown) | -3.42
CC(C)(C)C(=O)Nc1ccc(S(=O)(=O)N2CCCC2)cc1 | 4.25
CCCC(=O)N1CCN(c2nc3ccc(Br)cc3s2)CC1 | -71
COc1ccc(NC(=O)c2cccc(S(=O)(=O)N3CCCC3)c2)cc1OC | -4.78
Cc1cccnc1NC(=O)Nc1cccs1 | 12.4
Nc1ccc(C(=O)N2CCCC2)cc1CS(=O)(=O)c1ccc(Cl)cc1 | -4.18

SMILES | hERG current change (%, negative = inhibition) at 10uM [%]
CCN1CCN(c2cc(C)c3cc(NC(=O)c4cncc(Br)c4)ccc3n2)CC1 | -51.8
Cc1ccc(-n2nnnc2SCC(=O)c2c(N)n(C3CC3)c(=O)[nH]c2=O)c(C)c1 | -4.23
O=C(Nc1cccc(Cl)c1)C1CCCCC1 | -9.14
CCCC(C)NC(=O)C1CC(=O)N(CCc2ccc(F)cc2)C1 (stereo not shown) | 9.07
CCOC(=O)CSc1nnc(-c2cccs2)n1-c1ccccc1 | -42.8
C[C@H]1CN=C(N(C)C)N1CC1CCCCC1 | 7.73
CC1CCN(S(=O)(=O)c2ccc3c(c2)N(CC(=O)NCCCN(Cc2ccccc2)C(C)C)C(=O)CO3)CC1 | -62.5
O=C(COC(=O)c1ccc(Cl)nc1)NC1CCCCCC1 | -5.25
COc1ccc(N2CCN(C(=O)CCCC3=NS(=O)(=O)c4ccccc4N3)CC2)cc1 | -7.68
C=CCSc1nnc2c(n1)OC(c1ccco1)Nc1ccccc1-2 (stereo not shown) | -7.61
Cl.OC(COCC1COc2ccccc2O1)CN1CCN(c2ccccc2)CC1 (stereo not shown) | -64.1
CCCCNC(=O)C1(O)c2cc(Br)ccc2NC(=O)N1c1cccc(OC)c1 (stereo not shown) | 7.42
CCOc1ccc2oc(-c3ccccc3)c(C(=O)N3CCN(C)CC3)c2c1 | -9.67
CN(CC(=O)Nc1ccc(F)cc1)C(=O)COC(=O)c1cc([N+](=O)[O-])ccc1N1CCOCC1 | -64.3
Cc1onc(-c2ccccc2)c1C(=O)c1ccccc1 | 3.87
O=C(Nc1ccccc1)N1CCN(Cc2ccccc2)CC1.O=C(O)C(=O)O | 11.9
Cc1cc(NC(=O)CSc2nnc(C3CC3)n2Cc2ccccc2)no1 | -8.63
O=C(COC(=O)c1cc(S(=O)(=O)N2CCCC2)ccc1O)Nc1ccc(SC(F)F)cc1 | -57.5
Cc1ccc(Cl)cc1N1CCN(S(=O)(=O)c2cccc(S(=O)(=O)N3CCCC3)c2)CC1 | 2.64
COc1ccc(CCNS(=O)(=O)c2cc(/C=C/C(=O)O)ccc2C)cc1OC | 8.58
COCCN=C1Sc2nc3ccc(C)cc3cc2CN1Cc1cccs1 | -11.1
O=C(C1CC=CCC1)N1CCC(CO)(Cc2ccc(Cl)cc2)CC1 (stereo not shown) | -7.77

SMILES | hERG current change (%, negative = inhibition) at 10uM [%]
CCOC(=O)N1CCN(CCC(=O)c2ccc(OC)cc2)CC1.Cl | -18.2
CCOC(=O)c1ccc(S(=O)(=O)N2CCN(CCC#N)CC2)cc1 | -14.7
CCOc1ccc(NC(=O)COc2ccc3c(c2)CCC3)cc1OC | 3.04
CCn1cc(C(=O)NCc2ccc3c(c2)OCO3)c(=O)c2cc(F)c(N3CCN(C)CC3)cc21 | -37.2
Cc1occc1-c1nnc(SCC(N)=O)n1Cc1ccccc1 | 3.5
COc1ccc(NC(=O)N[C@@H](CCSC)C(=O)O)cc1OC | -0.994
C=CCNC(=O)c1nn2cccnc2c1Cl | 12.7
COc1ccccc1N1CCN(CC(C)N(C(=O)C2CCCCC2)c2ccccn2)CC1 (stereo not shown) | -67.9
Cc1c(OC(C)C(=O)NC2CC(C)(C)NC(C)(C)C2)ccc2c3c(c(=O)oc12)CCC3 (stereo not shown) | 12.5
O=c1c2cc(NC(=S)N3CCC(N4CCCCC4)CC3)ccc2nc2n1CCCCC2 | -3.94
Clc1ccc2[nH]c3c(NCC4CCCO4)ncnc3c2c1 (stereo not shown) | -16.2
OCCN(CCO)c1ncnc2c1sc1nc(N3CCOCC3)c3c(c12)CCCC3 | -13.3
CC(=O)NC(Cc1cccc(F)c1)C(=O)NC1CCN(c2nnnn2-c2ccccc2)CC1 (stereo not shown) | -5.71
N#Cc1ccccc1OCC(=O)NCC1(N2CCCCC2)CCCCC1 | -29.4
COCCNC(=O)c1cc2sccc2n1C | 1.67
Cc1ccc(C(=O)N2CCN(c3ccc(F)cc3)CC2)cc1S(=O)(=O)N1CCCCC1 | -54
CCN1C(=O)C(CC(=O)Nc2ccc(OC)cc2)N(CCc2ccc(OC)cc2)C1=S (stereo not shown) | -1.17
O=C(CCc1ccncc1)N1CCCC(Nc2ccc(F)c(F)c2)C1 (stereo not shown) | -56
COc1ccc(CNC(=O)C[C@H]2C(=O)N(C3CCCCC3)C[C@@H]2Cc2ccccc2)cc1 | -5.71
CCOC(=O)N1CCN(C(=O)c2cc(COc3cccc(C(F)(F)F)c3)on2)CC1 | -76.7
